From PubChem
HP1b chromo inh: HTS for Inhibitors of HP1-beta Chromodomain Interactions with Methylated Histone Tails; AlphaScreen HP1-beta / biotin-H3K9me3 peptide binding; Potency, µM (titrated, usually from 114 µM), for the others: at the top dose activity change, negative = inhibition, hits mostly inhibitors; actives 0.56% (n = 390,000); also: potency is read from the fitted curve at half-maximal effect; nearly all actives have a fitted effect of over 70% in size
Target sequence (P83916 whole entry, looked up): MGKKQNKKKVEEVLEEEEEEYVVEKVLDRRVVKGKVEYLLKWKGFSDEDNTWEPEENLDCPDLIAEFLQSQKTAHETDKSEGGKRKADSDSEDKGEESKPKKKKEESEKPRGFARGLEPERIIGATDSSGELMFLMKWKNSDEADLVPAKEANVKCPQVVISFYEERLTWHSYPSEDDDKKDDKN
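HP1-beta protein (50 nM final) preincubated 30 min at room temperature with biotinylated H3(1-18)K9me3 peptide (50 nM) in PBS pH 7.4, 0.01% Tween-20, then compound added for 30 min. AlphaScreen streptavidin donor/nickel chelate acceptor beads (10 ug/mL final), 30 min dark, luminescence read.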
BAZ2B block: qHTS Assay for Inhibitors of BAZ2B; Potency, µM (top dose mostly 114 µM), without a hit: top-dose activity change, negative = inhibition, actives largely listed as inhibitors; AlphaScreen BAZ2B-H3K14Ac peptide displacement; actives 4.4% (n = 360,000); Bromodomain adjacent to zinc finger domain protein 2B (Homo sapiens), Q9UIF8; also: potency is read from the fitted curve at half-maximal effect; % is scaled to controls: 0 for no effect and ±100 for the full control effect; nearly all actives have a fitted effect of over 60% in size
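BAZ2B (50 nM) with biotin-H3(5-23)K14Ac peptide (50 nM) in PBS pH 7.4, 0.01% Tween-20, preformed 30 min, then compound 30 min at room temperature; top concentration 110uM. AlphaScreen streptavidin donor/nickel chelate acceptor beads (10 ug/mL final), 20 min dark, signal read.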
JMJD2A Tudor inh: qHTS Assay for Inhibitors of JMJD2A-Tudor Domain; Lysine-specific demethylase 4A (Homo sapiens), O75164; AlphaScreen JMJD2A-Tudor / H3K4me3 peptide binding; Potency, µM (highest dose often 114 µM), inactives show top-dose activity change, negative = inhibition, actives largely listed as inhibitors; actives 4.4% (n = 390,000); also: potency is read from the fitted curve at half-maximal effect; % is scaled to controls: 0 for no effect and ±100 for the full control effect; nearly all actives have a fitted effect of over 50% in size
Sfp PPTase inh: qHTS Assay for Inhibitors of Bacillus subtilis Sfp phosphopantetheinyl transferase (PPTase); 4'-phosphopantetheinyl transferase ffp (Bacillus subtilis), Q9F4F7; Biochemical Sfp PPTase activity, qHTS; Potency, µM, for the others: largest response in the series, negative = inhibition, hits mostly inhibitors; actives 3.5% (n = 310,000);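 also: the enzyme is Sfp with the accession as filed and its product quenches rhodamine fluorescence; potency is read from the fitted curve at half-maximal effect; 0% = enzyme reaction without inhibitor and -100% = no enzyme wells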
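Fluorescence-quenching assay: 15 nM Sfp-PPTase preincubated 15 min at room temperature with compound, then 5 uM rhodamine-CoA and 12.5 uM BHQ-2-labelled YbbR peptide added. Fluorescence (ex 525/em 598 nm) read at start and after 30 min; difference gives rate.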
G9a inh: qHTS Assay for Inhibitors of Histone Lysine Methyltransferase G9a; G9a H3K9 monomethylation, AlphaScreen, 2 h; AID 504332, 2011; actives 8.8% (n = 350,000); Histone-lysine N-methyltransferase EHMT2 (Homo sapiens), Q96KQ7; Potency, µM (top dose mostly 102 µM), for inactives: top-dose activity, negative = inhibition, most hits filed as inhibitors; also: potency is read from the fitted curve at half-maximal effect; % is scaled to controls: 0 for no effect and ±100 for the full control effect; nearly all actives have a fitted effect of over 75% in size
Target sequence (Q96KQ7 913-1193 limits assumed): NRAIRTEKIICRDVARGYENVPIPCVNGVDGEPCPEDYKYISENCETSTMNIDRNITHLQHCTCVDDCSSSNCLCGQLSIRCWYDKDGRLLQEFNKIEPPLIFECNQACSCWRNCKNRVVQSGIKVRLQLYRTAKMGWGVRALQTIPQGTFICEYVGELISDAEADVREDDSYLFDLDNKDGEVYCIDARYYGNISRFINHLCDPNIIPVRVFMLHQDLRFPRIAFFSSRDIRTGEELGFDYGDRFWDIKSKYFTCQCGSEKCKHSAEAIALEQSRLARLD
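G9a (20 nM) was preincubated 15 min with compound, then reacted 2 h at room temperature with 500 nM biotin-H3K9 peptide and 20 µM SAM. Monomethyl-H3K9 detected by AlphaScreen using anti-H3K9me1 antibody.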
L3MBTL1 block: qHTS Assay for the Inhibitors of L3MBTL1; Lethal(3)malignant brain tumor-like protein 1 (Homo sapiens), Q9Y468; AlphaScreen L3MBTL1–H3K9me1 peptide binding; Potency, µM (doses to about 57.1 µM), without a hit: at the highest dose activity, negative = inhibition, most hits filed as inhibitors; actives 0.66% (n = 230,000); AID 485360, 2010; also: potency is read from the fitted curve at half-maximal effect; % is scaled to controls: 0 for no effect and ±100 for the full control effect; nearly all actives have a fitted effect of over 60% in size
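Read-out is AlphaScreen signal from streptavidin donor and nickel chelate acceptor beads (10 ug/mL final each) bridging L3MBTL1 (50 nM) and biotinylated K9-monomethylated H3(1-15) peptide (75 nM), after 30 min compound exposure at room temperature.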
Sfp PPTase conf: Confirmation qHTS Assay for Inhibitors of Bacillus subtilis Sfp phosphopantetheinyl transferase (PPTase); shares compounds with Sfp PPTase inh; Sfp PPTase enzymatic assay, qHTS titration; Potency, µM (highest dose often 114 µM), inactives show top-dose activity change, negative = inhibition, most hits filed as inhibitors; actives 79% (n = 380); AID 2701, 2010;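 also: potency is read from the fitted curve at half-maximal effect; plate controls were uninhibited Sfp reaction for no effect and no enzyme control for full effect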
Target sequence (Q9F4F7 whole entry, looked up): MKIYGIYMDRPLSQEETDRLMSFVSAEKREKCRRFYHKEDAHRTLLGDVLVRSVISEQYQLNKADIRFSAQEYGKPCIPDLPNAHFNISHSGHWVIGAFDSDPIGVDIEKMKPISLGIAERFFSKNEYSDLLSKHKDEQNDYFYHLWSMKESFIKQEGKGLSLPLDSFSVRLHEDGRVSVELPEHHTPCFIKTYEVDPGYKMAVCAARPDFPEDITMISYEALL
Sfp PPTase gel: Gel-Based Assay for Inhibitors of Bacillus subtilis Sfp phosphopantetheinyl transferase (PPTase); shares compounds with Sfp PPTase inh; purified Sfp, gel-based phosphopantetheinylation read-out; Potency, µM, usual class: inhibitors; actives 20% (n = 210);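 active = potency below 100 µM; inconclusive = dose-dependent response but potency above 100 µM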;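 also: band intensities scaled against SCH202676 control wells before curve fitting; potency is an IC50 for inhibitors of Sfp transfer activity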
An asterisk follows results filed as active; i = inactive; u = inconclusive; x = no result shown; ! = not confirmed by another sample; [ ] = dose if it differs, or a comment. Rows were chosen to be rich in hits. Some 12% of all compounds tested hit in one or more screens of this group. Unless noted, calls follow the shape of the dose curve; as a rule, active = well fitted curve in the direction sought with a large enough effect; inconclusive = small, poorly fitted or top-dose-only effect, or another doubt; inactive = no such curve, though single readings can be large; an effect the other way counts as inactive or inconclusive.

SMILES	HP1b chromo inh	BAZ2B block	JMJD2A Tudor inh	Sfp PPTase inh	G9a inh	L3MBTL1 block	Sfp PPTase conf	Sfp PPTase gel
CCCCNCCCOc1cc(Cl)ccc1Cl	14%	-15%	-18%	17%	-34%[59 µM]	x	x	x
C[C@@](Cc1ccc(O)c(O)c1)(NN)C(=O)O	u	5%	79µM*	20µM*!	3.2µM*!	4%	u	6.2µM*
Cc1cc(C)nc(SCNC(=O)c2ccccc2)n1	45%	-13%	u	7.9µM*	10µM*	-4%	53µM*	i
COC(=O)/C(C(C)=O)=C(\C=C\N(C)C)N(C)C	10%	10%	-2%	7%	13%	x	x	x
COc1ccc(CNc2oc(-c3cccc4ccccc34)nc2C#N)cc1	-8%	-38%	-22%	14%	u	15%[11.4 µM]	x	x
CN(C(=O)c1ccc(Br)o1)C1CCS(=O)(=O)C1 (stereo not given)	11%	-3%	-3%	17%	u	x	x	x
c1cncc(-c2nnc(-c3cccnc3)nn2)c1	u	-36%	-25%[57.1 µM]	40µM*	8.9µM*	-5%	15µM*	x
Cc1ccc(NC(=O)CN2C(=O)S/C(=C\c3cc(C)n(C)c3C)C2=O)cc1	15%	2%[57.1 µM]	-19%	-8%	-1%	-5%	x	x
COc1cccc(-c2nn(C)c3sc(C(=O)NCc4ccc(C)o4)cc23)c1	-34%	u	50µM*	3.5µM*	u	x	24µM*	x
CO/N=C(/C(=O)N[C@@H]1C(=O)N2C(C(=O)O)=C(CSc3cnns3)CS[C@H]12)c1csc(N)n1	x	x	x	40µM*	u	x	53µM*	56µM*
CCOc1ccc(C(=O)CC(NCc2cccs2)C(=O)O)cc1 (stereo not given)	6%	-26%	89µM*	11µM*	25µM*	-4%	37µM*	x
Cc1ccccc1-n1nc(-c2ccc(N)cc2)cc1N	4%	-25%	u	14µM*	u	6%	2%	i
CCOc1ccc(N2C(=O)S/C(=C\c3ccc(O)c(OC)c3)C2=O)cc1	4%	-2%	-8%	-9%	2%	0%	x	x
CCOC(=O)c1c(C)[nH]c(C2=NNC(=NC3CC3)SC2)c1C	u	-32%	u	7.1µM*	18µM*	-21%	42µM*	x
O=C(O)C1CCCN(S(=O)(=O)c2ccc(F)cc2)C1 (stereo not given)	23%	-41%	-13%	11%	-42%[2.33 µM]	x	x	x
CC(C)N=C(NS(=O)(=O)c1ccccc1)C(Cl)(Cl)Cl	38%	-7%	-9%	-1%	-45%[59 µM]	-1%	x	x
O=C1c2cc(S(=O)(=O)N3CCOCC3)ccc2-c2ccc(S(=O)(=O)N3CCOCC3)cc21	28%	x	-26%	x	x	x	x	x
O=C(O)c1cc(=O)[nH]c(=O)[nH]1	x	x	x	u	12%[59 µM]	x	x	x
Oc1c(C(c2ccccc2)N2CCc3ccccc3C2)sc2ncnn12 (stereo not given)	u	12%	32µM*	79µM*	4µM*	u	x	x
Cc1cc(C)c(NC(=O)C2CC(=O)N(C3CCCC3)C2)c(C)c1 (stereo not given)	23%	x	-5%	x	x	9%	x	x
Cc1ccc(NS(=O)(=O)c2ccc3ccccc3c2)cc1C	x	x	-14%	x	x	x	x	x
CCOC(=O)c1ccc(NC(=S)N2CCN(CCN=CC3=C(O)CC(C)(C)CC3=O)CC2)cc1	7%	u	-11%	11µM*	x	6%	18%	u
Nc1nc(NCC2CCC(CNS(=O)(=O)c3cccc4ccccc34)CC2)nc2ccccc12 (stereo not given)	x	x	x	28µM*	25µM*	x	47µM*	56µM*
COC(=O)C1=C(C(=O)OC)[C@@H]2Nc3ccccc3[C@@]23C[C@@H](C(=O)OC)N(S(=O)(=O)c2ccc(OC)cc2)C3=N1	x	x	x	-13%	x	x	x	x
CCc1c(C)sc(NC(=O)C2CCCCC2C(=O)O)c1C(N)=O (stereo not given)	u	-29%	u	4.5µM*	u	4%	11µM*	x
SMILES	HP1b chromo inh	BAZ2B block	JMJD2A Tudor inh	Sfp PPTase inh	G9a inh	L3MBTL1 block	Sfp PPTase conf	Sfp PPTase gel
COc1ccc(Nc2nc3[nH]c(=O)cc(O)c3s2)cc1	27%	u	-8%	4µM*	u	8%	19µM*	i
Cc1ccc(NC(=O)CSc2nc(=O)n(CCCN(C)C)c3c2CCC3)cc1F	0%	-13%	-12%	x	-3%[59 µM]	x	x	x
O=C(O)Cn1ncc2c1-c1ccoc1CC2	18%	u	56µM*	45µM*	11µM*	u	u	x
COC(=O)[C@@]1(Cc2ccc(OC)cc2)[C@H]2c3cc(C(=O)N(C)C)n(CCN4CNCC4=O)c3C[C@H]2CN1C(=O)c1ccccc1	x	x	x	14%	x	x	x	x
COC(=O)C1=C(C)NC(C)=C(C(=O)OCC(C)C)C1c1ccccc1[N+](=O)[O-] (stereo not given)	16µM*	x	20µM*	40µM*	11µM*	x	37µM*	x
COC(=O)c1[nH]c2ccccc2c1NC(=O)Oc1ccccc1	9%	-31%	-28%	11µM*	10µM*	-4%	u	x
N[C@@H](Cc1ccccc1)c1nnc2sc(SCc3ccccc3)nn12	71%	u	u	45µM*	7.1µM*	7%[11.4 µM]	66µM*	x
COCCn1c(=O)c(-c2ccc(OC)cc2)nc2cnc(OCc3ccccc3)nc21	x	x	x	29%	-5%[0.501 µM]	x	x	x
O=[N+]([O-])c1ccc2nc(-c3ccc(Cl)cc3)[nH]c2c1	11%	-4%	-20%	0.35µM*	40µM*	0%	-3%	56µM*
CC(C)CCn1c(SCc2c(F)cccc2Cl)nc2ccsc2c1=O	64%	0%	15%	x	-1%[59 µM]	x	x	x
C=CCN1CCc2nc(N)sc2CC1	18%	-3%	-14%	56µM*!	16µM*	1%	59µM*	u
Cc1ccc(Cl)cc1NC(=O)CSc1ccc(C(=O)O)cn1	54%	3%	14%	x	9%[59 µM]	x	x	x
Cn1c(=O)cc(N2CCN(C(=O)c3ccco3)CC2)[nH]c1=O	35%	4%	-1%	2%	x	13%	x	x
